Experimental findings from PubChem BioAssay (Tox21) are described below.

Each structure is given as a SMILES string. Values joined by “and” are separate entries in the source; they are usually repeats but may differ in a detail not shown here. Equal values may be shown once. Records with an inconclusive call do not appear. Where a call stands in place of a potency, no number is given. Unmarked numbers belong to inactive results. Active and inactive are the calls of the source. Calls come from the whole dose curve; as a rule, active = well fitted cell-killing curve with a large enough effect in the repeat runs; inconclusive = weak or mixed curves, or effect the other way; inactive = flat fitted curve, though single readings scatter.
Potency is the fitted concentration of half-maximal effect.

The experiment is described as follows: qHTS assay to identify small molecule agonists of the androgen receptor (AR) signaling pathway in the presence of an antagonist - cell viability counter screen (AID 1259379). Note: nearly all actives have a fitted effect of over 25% in size. The following applies: MDA-kb2 viability, CellTiter-Fluor, 16 h; series mostly up to 92.4 µM; activity change, negative = cytotoxicity: at the top concentration. An excerpt:
National Center for Advancing Translational Sciences [NCATS]
NIH Chemical Genomics Center [NCGC]
U.S. Environmental Protection Agency [EPA]
National Institutes of Environmental Health Sciences [NIEHS]
National Toxicology Program [NTP]
U.S. Food and Drug Administration [FDA]
Androgen receptor (AR) is an important member of nuclear receptor family. Its signaling plays a critical role in AR-dependent prostate cancer and other androgen related diseases. Considerable attention has been given in the past decades to develop methods to study and screen for the environmental chemicals that have the potential to interfere with metabolic homeostasis, reproduction, developmental and behavioral functions. Therefore AR binding assay for screening against androgen agonists and antagonists can be used to identify potential endocrine disruptors.
MDA-kb2 cells (from ATCC, deposited by Wilson et al.) are human breast carcinoma cells that were stably transfected with a luciferase reporter gene under control of the MMTV promoter that contains response elements for both androgen receptor (AR) and glucocorticoid receptor (GR). This particular screening for measuring luciferase reporter gene activity using MDA-kb2 cells against Tox21 10K library compounds is a confirmation study on agonist mode screening in the presence of AR-antagonist compound (Nilutamide) at 3.0uM final concentration. The cytotoxicity of the compounds was tested in parallel by measuring the cell viability using CellTiter-Fluor assay system (Promega, Madison, WI) in the same wells.
Tox21 Assay Protocol Summary:
MDA-kb2 cells (cells cultured without CO2) were dispensed at 3,000 cells/well in 4uL of culture medium into white wall/solid-bottom 1536-well plates (Corning Life Sciences, Corning, NY) using a Multidrop Combi (Thermo Fisher Scientific Inc., Waltham, MA) dispenser. The assay plates were incubated at 37C and 0% CO2 for 5hr. One uL of 3.0uM (final concentration) Nilutamide or assay buffer was added using two separate tips of Flying Reagent Dispenser (FRD, Aurora Discovery, San Diego, CA). Then 23nL of compounds dissolved in DMSO at 15 concentrations and positive controls were transferred to the assay plates using a Pintool station (Wako, San Diego, CA). The assay plates were incubated at 37C and 0% CO2 for 16 hr. After 15hr incubation at 37C, 1uL/well CellTiter-Fluor reagent (Promega Corporation) was added to each well of the assay plates using FRD. After 1hr incubation at 37C and 0% CO2, the fluorescence signal was measured using a ViewLux plate reader (PerkinElmer, Shelton, CT).
On to `COC(=O)c1ccc(C(=O)OC)cc1`, for which the Potency result was “inactive”.

With `O=C1N=C(O)CN1/N=C/c1ccc(-c2ccc([N+](=O)[O-])cc2)o1`, the Potency is 30.6 µM (active) and 23.7 µM (active).

Turning to `NCCNCCNCCNCCN`, the Potency entry was “inactive”.

Regarding `Nc1c(S(=O)(=O)O)cc(Br)c2c1C(=O)c1ccccc1C2=O`, the Potency was 27.3 µM (active).

As for `CC1(C)O[C@@H]2C[C@H]3[C@@H]4C[C@H](F)C5=CC(=O)CC[C@]5(C)[C@H]4[C@@H](O)C[C@]3(C)[C@]2(C(=O)CO)O1`, the Potency result is “inactive”.

As to `O=[N+]([O-])C(CO)(CO)CO`, the Potency result was “inactive”.

On to `CCCCOCCO`, for which the Potency entry was “inactive”.

With `CCCCCCCCCCCCOCC1CO1` (stereo not given), the Potency result is “inactive”.

On to `Oc1ccc2ccccc2c1`, for which the Potency result was “inactive”.

Turning to `O=C1O[C@H](CO)[C@@H](O)[C@H](O)[C@H]1O`, the Potency result was “inactive”.

`Cc1ccc(C)c(C)c1`: the Potency entry was “inactive”.

For `O=C(c1ccc(O)cc1)c1ccc(O)cc1O`, the Potency result was “inactive”.

With `OCC1CCCO1` (stereo not given), the Potency result is “inactive”.

For `CCCCNC(N)=O`, the Potency result is “inactive”.

Take `Cc1cc(NS(=O)(=O)c2ccc(N)cc2)no1`: the Potency result is “inactive”.

Consider `Cn1c([N+](=O)[O-])cnc1COC(N)=O`, for which the Potency entry is “inactive”.

Turning to `CC(=O)CCc1ccccc1`, the Potency entry was “inactive”.

As for `COCC(C)O` (stereo not given), the Potency entry is “inactive”.

For the compound `CCCCC(CC)C(=O)OCCOCCOCCOC(=O)C(CC)CCCC` (stereo not given), the Potency entry was “inactive”.

As to `C=C(C)C(=O)OCCCCCCCCCCCC`, the Potency entry is “inactive”.

Regarding `CNC[C@H](O)[C@@H](O)[C@H](O)[C@H](O)CO`, the Potency entry was “inactive”.

Turning to `CCC(C)C=O` (stereo not given), the Potency result is “inactive”.

With `C=C(C)C(=O)OCCCCCC`, the Potency entry was “inactive”.

`Cc1cc(O)cc(C)c1Cl`: the Potency result is “inactive”.

For the compound `ClC1=C(Cl)C(Cl)(Cl)C(Cl)=C1Cl`, the Potency was 43.3 µM (active).

Consider `Cc1ccc(N)c(S(=O)(=O)O)c1`, for which the Potency entry is “inactive”.

On to `NS(=O)(=O)c1cc2c(cc1Cl)NC=NS2(=O)=O`, for which the Potency entry is “inactive”.

For the compound `C=C1CC[C@H](O)CC1=C/C=C1\CCC[C@]2(C)[C@@H]([C@H](C)/C=C/[C@H](C)C(C)C)CC[C@@H]12`, the “activity change, negative = cytotoxicity” value was -8.83%.

For `CC#C[C@]1(O)CC[C@H]2[C@@H]3CCC4=CC(=O)CCC4=C3[C@@H](c3ccc(N(C)C)cc3)C[C@@]21C`, the “activity change, negative = cytotoxicity” value is -10% [at 42.5 µM].

For `CCOC(=O)[C@H](CCc1ccccc1)N[C@@H](C)C(=O)N1Cc2ccccc2C[C@H]1C(=O)O`, the Potency result was “inactive”.

As to `Nc1nc2ncc(CNc3ccc(C(=O)N[C@@H](CCC(=O)O)C(=O)O)cc3)nc2c(=O)[nH]1`, the Potency result is “inactive”.

Regarding `C/C=C(C)/C=C/C=C(C)C`, the Potency entry is “inactive”.

For `OCC#CCO`, the Potency entry was “inactive”.

Regarding `CC(C)(N=C=O)c1cccc(C(C)(C)N=C=O)c1`, the Potency result is “inactive”.

Turning to `COCC(=O)O`, the Potency entry is “inactive”.

Regarding `O=S(=O)(Oc1ccc(Cl)cc1Cl)c1ccccc1`, the “activity change, negative = cytotoxicity” value was 2.45%.

As to `CCCCOCCOCCOC(=O)CCCCC(=O)OCCOCCOCCCC`, the Potency result was “inactive”.

Consider `CC(C)(C)C(=O)C1C(=O)c2ccccc2C1=O`, for which the Potency was 60.5 µM (active).

For the compound `c1ccc2[nH]cnc2c1`, the Potency entry was “inactive”.

As to `Oc1ccc2ccccc2c1N=Nc1ccccc1`, the Potency is 21.7 µM (active) and 27.3 µM (active).
